{
  "source": "PubChem BioAssay (NCI)",
  "note": "The panel holds about 79,000 compounds, 15% with a hit somewhere; the sample as a whole holds those more often. The source made the active and inactive calls. No stated cut-off is given here; in the data, active means growth inhibition above about 70%; inactive means the rest.",
  "data": [
    {"experiment": "NCI Yeast Anticancer Drug Screen. Data for the bub3 strain (AID 167)", "details": "S. cerevisiae bub3 mutant strain, at 50.0 µM, stronger effect = higher value", "method_in_brief": "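Compounds were applied to a genetically altered yeast strain carrying a cell-cycle control defect. Growth inhibition was scored against vehicle-treated controls.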", "values": [
      {"smiles": "COC(=O)CC(NC(=O)C(Cc1cncn1C(=O)OCc1ccccc1)NC(=O)OCc1ccccc1)C(=O)O", "note": "(stereo unspecified)", "growth inhibition": "0.05% (inactive)"},
      {"smiles": "CS/C(=N/N=C(\\C)c1ccccn1)[Se][Se]/C(=N/N=C(\\C)c1ccccn1)SC", "growth inhibition": "-2.5% (inactive)"},
      {"smiles": "Nc1cccc2c(=O)[nH][nH]c(=O)c12", "growth inhibition": "14.8% (inactive)"},
      {"smiles": "CC(C)c1ccc(NC(=S)NCCO)cc1", "growth inhibition": "-4.1% (inactive)"},
      {"smiles": "C/C(=N/NC(=O)CC#N)c1ccccc1", "growth inhibition": "27.7% (inactive)"},
      {"smiles": "O=c1cc(-c2ccccc2Cl)[nH]c2cc3c(cc12)OCO3", "growth inhibition": "12.6% (inactive)"},
      {"smiles": "NCCCn1[nH]c(=O)c2ncccc2c1=O", "growth inhibition": "-21.6% (inactive)"},
      {"smiles": "Cc1cc(C)c(CN(C)C)c(CC(O)c2ccccc2)c1", "note": "(stereo unspecified)", "growth inhibition": "3.45% (inactive)"},
      {"smiles": "CC(=O)Nc1ccc(/C=C2\\SC(=S)N(/C=C3/C(=O)N(c4ccccc4)N=C3C)C2=O)cc1", "growth inhibition": "-2.85% (inactive)"},
      {"smiles": "CC(=O)OC[C@]1(O)CC[C@@]23CC1C[C@@H]2CCC1C(C)(C)CCC[C@@]13C", "note": "(stereo partly specified)", "growth inhibition": "67.7% (inactive)"},
      {"smiles": "O=C1OC(c2ccc(Cl)cc2)=N/C1=C\\c1c(Cl)cccc1Cl", "growth inhibition": "5.9% (inactive)"},
      {"smiles": "CCOC(=O)CC1(C)c2nc(NC(C)=O)sc2Cc2sc(NC(C)=O)nc21", "growth inhibition": "-2.4% (inactive)"},
      {"smiles": "NC1=NOC(=O)C1c1ccccc1", "note": "(stereo unspecified)", "growth inhibition": "-9.5% (inactive)"},
      {"smiles": "CCc1cc(C(C)(C)C)cc(C(C)(C)C)c1O", "growth inhibition": "21.4% (inactive)"},
      {"smiles": "COc1ccc(/C=N/Nc2nc3ccccc3c(=O)n2-c2ccccc2)c(OCc2ccccc2)c1", "growth inhibition": "9% (inactive)"},
      {"smiles": "C[n+]1c(-c2ccc(Cl)c(Cl)c2)c2cc(N)ccc2c2ccccc21", "growth inhibition": "7.2% (inactive)"}
    ]}
  ]
}
